Consider 24 compounds from paper PMC4336329 (PLoS ONE, 2015).

Screen size: about 310,000 compounds; about 14,000 (4.5%) showed an effect of 50% or more. Effects have a minus sign here. Shown is part of a subset that was picked to be rich in strong results.
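Note: peak tail current of the secondary pulse compared with the same well before compound.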

The target in this assay is human ether-à-go-go-related gene (hERG) potassium channel (human, UniProt Q12809). The assay can be described thus: primary screen, population patch clamp on CHO cells stably expressing hERG; higher = less effect of the substance.
human ether-à-go-go-related gene (hERG) potassium channel, sequence (Q12809 whole entry, looked up): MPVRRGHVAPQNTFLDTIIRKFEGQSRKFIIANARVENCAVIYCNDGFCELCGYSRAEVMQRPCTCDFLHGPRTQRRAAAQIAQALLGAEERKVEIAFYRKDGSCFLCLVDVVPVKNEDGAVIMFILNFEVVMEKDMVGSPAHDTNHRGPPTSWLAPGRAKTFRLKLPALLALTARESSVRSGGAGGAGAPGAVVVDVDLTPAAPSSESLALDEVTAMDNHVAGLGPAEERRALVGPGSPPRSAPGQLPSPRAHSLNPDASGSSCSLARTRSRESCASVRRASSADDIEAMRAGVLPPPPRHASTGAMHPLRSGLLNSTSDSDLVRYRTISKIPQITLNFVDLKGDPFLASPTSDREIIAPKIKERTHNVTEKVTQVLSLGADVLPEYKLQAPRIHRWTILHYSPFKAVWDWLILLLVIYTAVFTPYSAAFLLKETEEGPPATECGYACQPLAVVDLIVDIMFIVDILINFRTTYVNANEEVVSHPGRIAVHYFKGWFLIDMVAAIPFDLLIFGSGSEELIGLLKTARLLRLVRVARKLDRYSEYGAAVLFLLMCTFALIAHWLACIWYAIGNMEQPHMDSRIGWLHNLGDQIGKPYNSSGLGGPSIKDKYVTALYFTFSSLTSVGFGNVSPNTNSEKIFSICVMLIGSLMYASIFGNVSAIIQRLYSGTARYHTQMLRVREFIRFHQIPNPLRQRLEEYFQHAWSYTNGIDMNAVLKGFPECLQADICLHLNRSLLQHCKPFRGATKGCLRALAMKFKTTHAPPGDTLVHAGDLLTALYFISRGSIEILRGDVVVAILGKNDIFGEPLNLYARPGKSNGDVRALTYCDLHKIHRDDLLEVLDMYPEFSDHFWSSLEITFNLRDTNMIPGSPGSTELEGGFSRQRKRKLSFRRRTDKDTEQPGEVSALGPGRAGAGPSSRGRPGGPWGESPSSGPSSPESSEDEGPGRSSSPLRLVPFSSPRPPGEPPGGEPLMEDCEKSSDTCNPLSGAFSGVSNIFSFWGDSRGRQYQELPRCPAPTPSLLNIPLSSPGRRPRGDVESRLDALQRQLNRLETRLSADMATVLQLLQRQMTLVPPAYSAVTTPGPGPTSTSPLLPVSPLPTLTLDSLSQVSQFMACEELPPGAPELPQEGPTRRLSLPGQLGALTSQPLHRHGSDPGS
For the compound `COc1ccc(C2c3ccc(O)cc3Oc3ncn4nc(-c5ccccn5)nc4c32)cc1` (stereo not drawn), the “hERG current change (%, negative = inhibition) at 10uM” value is given as 17.9%.
In the case of `CC(Sc1nnc(-c2ccncc2)n1C)C(=O)NCC1CCCO1` (stereo not drawn) it was 4.42%; in that of `CCCC(=O)C1=C(O)C(C(=O)OC)C(C)(C)CC1=NC(C)C` (stereo not drawn), 15.1%; in that of `CC(C)(C)NS(=O)(=O)c1cc(C(=O)Nc2sccc2C#N)ccc1Cl`, 4.98%.
In the case of `CC1CCCC(NS(=O)(=O)c2cc(Br)cnc2N)C1C` (stereo not drawn) it was -8.36%; in that of `CCOC(=O)c1[nH]c2ccc(OCC)cc2c1NC(=O)CN1CCN(c2ccccc2)CC1`, 17.9%; in that of `O=C(NCCCc1ccncc1)C1CCC(=O)N(Cc2cccc(F)c2)C1` (stereo not drawn), -14.5%.
The figure for `N=c1c2c(-c3ccccc3)c(-c3ccccc3)n(Cc3ccco3)c2ncn1CCCn1ccnc1` is -74.3%.
Consider `Cc1ccc(NC(=S)N2CCn3cccc3C2c2cccnc2)cc1` (stereo not drawn), for which the “hERG current change (%, negative = inhibition) at 10uM” value is -37.3%.
The figure for `CN1C(=O)N2CN(C3CCCCC3)CN3C(=O)N(C)C1C23` (stereo not drawn) is 9.88%; for `CN1CCN(c2ccc(S(=O)(=O)N3CCCCC3)cc2NC(=O)Cc2c(F)cccc2Cl)CC1` it is -21.8%.
On to `CCCn1c(=O)[nH]c(=O)c2c1nc(-c1ccc(OC(F)F)c(OC)c1)n2CCOC`, for which the “hERG current change (%, negative = inhibition) at 10uM” value is -50.5%.
The figure for `C(=N\Nc1nc(N2CCCC2)nc(N2CCCC2)n1)/c1cccnc1` is 6.33%; for `CC(C)Cc1nc2oc3c(=O)[nH]cnc3c2c2c1CCC2` it is -7.29%.
The figure for `Cc1ccc2c(c1)NC(=O)C(CC(=O)NCCN(C)C)O2` (stereo not drawn) is -2.42%; for `O=C(Nc1nnc(C2CC2)o1)c1ccc(S(=O)(=O)N2CCCc3ccccc32)cc1` it is -19.3%.
In the case of `COC(=O)c1[nH]c2c(c1C)C(=O)CC(c1ccc(OC)c(OC)c1)C2` (stereo not drawn) it was -0.262%; in that of `Cc1ccc(C)c(S(=O)(=O)N2CCN(c3nc(CN4CCOCC4)nc4sc(C)c(C)c34)CC2)c1`, -57.1%.
On to `Cc1ccc(OCCNC(=O)c2cccc(S(=O)(=O)N3CCN(C)CC3)c2)cc1`, for which the “hERG current change (%, negative = inhibition) at 10uM” value is -16.6%.
The figure for `Cc1ccc2nc(-c3cccc(Br)c3)cc(C(=O)NC3CC3)c2c1` is 13.7%; for `COc1ccc(-n2ncc3c2CC(C)(C)CC3NC(=O)CCc2c(C)noc2C)cc1` (stereo not drawn) it is -21.7%.
In the case of `O=C(NCC(=O)N(c1cnc2ccccc2c1)C(C(=O)NC1CCCC1)c1ccncc1)c1ccco1` (stereo not drawn) it was 8.74%; in that of `COC(=O)C1CN(C(=O)COc2cccc(C)c2C)c2ccccc2O1` (stereo not drawn), -6.63%; in that of `COc1ccc(CCN2CC(C(=O)NC3CCCCC3)CC2=O)cc1OC` (stereo not drawn), 10.2%.
